From PubChem BioAssay (NCI) come the findings set out here.

The panel holds about 79,000 compounds, 15% with a hit somewhere; the sample as a whole holds those more often. Calls of active or inactive are those of the source. Cut-off read from the data, not from the text of the source: active = growth inhibition above about 70%; inactive = the rest.

Assay [1] in a line: NCI Yeast Anticancer Drug Screen. Data for the rad50 strain (AID 155).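 Note: 0% = growth of vehicle-only cultures of the same strain.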 To be noted: S. cerevisiae rad50 strain growth inhibition; at 50.0 µM; hits give high values. The procedure, abridged: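 A DNA repair-deficient yeast mutant serves as the test organism; compound-induced growth inhibition is calculated against vehicle-treated cells.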
A short description of assay [2]: NCI Yeast Anticancer Drug Screen. Data for the mec2-1 strain (AID 157). To be noted: S. cerevisiae mec2-1 strain, at 50.0 µM, hits give high values. Summed up:
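Each compound was tested on mec2-1 yeast, a strain altered in DNA damage repair or cell cycle control. Growth inhibition is reported relative to vehicle.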

Assay [3] in a line: NCI Yeast Anticancer Drug Screen. Data for the sgs1 mgt1 strain (AID 161).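 Note: 0% = growth of cultures given vehicle only.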 To be noted: S. cerevisiae sgs1 mgt1 strain, at 50.0 µM, hits give high values. The procedure, abridged:
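Inhibition of yeast growth, normalised to vehicle-treated controls, is reported for a strain bearing genetic alterations in DNA damage repair.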

A short description of assay [4]: NCI Yeast Anticancer Drug Screen. Data for the cln2 rad14 strain (AID 165).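 Note: 0% = growth equal to vehicle treated cultures.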 To be noted: S. cerevisiae cln2 rad14 strain, at 50.0 µM, hits give high values. Summed up:
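Test compounds were added to cln2 rad14 yeast cultures; inhibition of growth was then determined by comparison with vehicle treatment.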

Assay [5] is described as follows: NCI Yeast Anticancer Drug Screen. Data for the bub3 strain (AID 167). To be noted: S. cerevisiae bub3 mutant strain, at 50.0 µM, hits give high values. Summed up:
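Inhibition values come from growth of compound-treated mutant yeast normalised to vehicle-treated controls.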

The nature of assay [6]: NCI Yeast Anticancer Drug Screen. Data for the mlh1 rad18 strain (AID 175). To be noted: S. cerevisiae mlh1 rad18 strain growth inhibition; at 50.0 µM; hits give high values. The procedure, abridged: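 Inhibition values reflect reduced growth of mutant yeast versus vehicle-treated controls following compound exposure; the mutations affect DNA damage repair.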

In the case of `CCC(CC)CC(=O)OC/C(=N\Nc1ccc([N+](=O)[O-])cc1[N+](=O)[O-])c1ccc(-c2ccccc2)cc1`, the growth inhibition was -30.9% (inactive) in assay [1]; 0.15% (inactive) in assay [2]; -2.85% (inactive) in assay [3]; -33.8% (inactive) in assay [4]; -12.2% (inactive) in assay [5]; -7% (inactive) in assay [6].

Take `COC(=O)C1(C(=O)OC)C/C(C)=C(/C)SCCCS1`: the growth inhibition was -12.7% (inactive) in assay [1]; -5.6% (inactive) in assay [2]; -14.8% (inactive) in assay [3]; 19.9% (inactive) in assay [4]; -23.1% (inactive) in assay [5]; -26.4% (inactive) in assay [6].

Consider `O=C(c1ccc(Cl)cc1)N(C(=S)N1CCN(c2ccccn2)CC1)C1CCCCC1`, for which the growth inhibition in assay [1] was 4.5% (inactive); in assay [2], 13.7% (inactive); in assay [3], 15.3% (inactive); in assay [4], 6.85% (inactive); in assay [5] it was -16.6% (inactive); in assay [6], 19.4% (inactive).

On to `COCCCNc1ccc([N+](=O)[O-])cn1`, for which the growth inhibition in assay [1] was -21.4% (inactive); in assay [2], -40.6% (inactive); in assay [3], -20.4% (inactive); in assay [4], 2.2% (inactive); in assay [5] it was -13% (inactive); in assay [6], -14.4% (inactive).

As for `COC(C)CCOC(=O)c1ccccc1` (configuration not stated), the growth inhibition in assay [1] is -33% (inactive); in assay [2], -17.6% (inactive); in assay [3], -14.2% (inactive); in assay [4], -29.7% (inactive); in assay [5], -29.9% (inactive); in assay [6] it was -31.2% (inactive).

Take `COC1(C)COC(C)(OC)CO1` (configuration not stated): the growth inhibition in assay [1] is 34.3% (inactive); in assay [2], 20.9% (inactive); in assay [3] it was 24.1% (inactive); in assay [4], 13.6% (inactive); in assay [5], 12.8% (inactive); in assay [6] it was 18.6% (inactive).

Take `C/C(=C/c1c(C)[nH]c(=O)[nH]c1=O)C(=O)O`: the growth inhibition in assay [1] was 10.9% (inactive); in assay [2], 13.6% (inactive); in assay [3] it was -3.75% (inactive); in assay [4], -29.8% (inactive); in assay [5], 8.75% (inactive); in assay [6] it was -3.75% (inactive).

In the case of `CC(C)(NC(=O)c1cc(Cl)c2ccccc2c1O)C(=O)O`, the growth inhibition is 4.4% (inactive) in assay [1]; 2.8% (inactive) in assay [2]; 27.7% (inactive) in assay [3]; 22.9% (inactive) in assay [4]; 8.6% (inactive) in assay [5]; 17.7% (inactive) in assay [6].

With `CCOC(=O)CC(CC(=O)OCC)(C(=O)OCC)C(=O)OCC`, the growth inhibition in assay [1] was -2.2% (inactive); in assay [2], 4.45% (inactive); in assay [3], 8.55% (inactive); in assay [4], -57.2% (inactive); in assay [5] it was -17.3% (inactive); in assay [6] it was -1.95% (inactive).

Turning to `Cc1[nH]c(=O)nc(N(CCO)/N=C/c2ccc(Cl)cc2)c1C(=O)Nc1ccc(Cl)cc1`, the growth inhibition was 6.7% (inactive) in assay [1]; 38.6% (inactive) in assay [2]; -18.1% (inactive) in assay [3]; 12.4% (inactive) in assay [4]; -13.3% (inactive) in assay [5]; -36% (inactive) in assay [6].

Turning to `CC(C)CC(C)OB(OC(C)CC(C)C)OC(C)CC(C)C` (configuration not stated), the growth inhibition was -11.2% (inactive) in assay [1]; -24.1% (inactive) in assay [2]; -4.3% (inactive) in assay [3]; -16.9% (inactive) in assay [4]; 0.7% (inactive) in assay [5]; -14.6% (inactive) in assay [6].

Turning to `Nc1cc(Nc2ccc(Cl)[nH]c2=S)nc(N)n1`, the growth inhibition was 31.1% (inactive) in assay [1]; 13.8% (inactive) in assay [2]; 11.5% (inactive) in assay [3]; 20.6% (inactive) in assay [4]; 18.4% (inactive) in assay [5]; 15.2% (inactive) in assay [6].

Consider `NCCOCC(N)C(=O)O` (configuration not stated), for which the growth inhibition in assay [1] was -9.3% (inactive); in assay [2], -14.4% (inactive); in assay [3] it was -52.4% (inactive); in assay [4], -27.1% (inactive); in assay [5], -51% (inactive); in assay [6], 8.4% (inactive).

On to `NC1(C(=O)OCc2ccccc2)CCCC1`, for which the growth inhibition in assay [1] was 18.6% (inactive); in assay [2], -5.45% (inactive); in assay [3] it was -14.1% (inactive); in assay [4], 1.9% (inactive); in assay [5], -1.7% (inactive); in assay [6], 37.9% (inactive).

`Oc1ccc(-c2c3ccccc3c(-c3ccc(OCCBr)cc3)c3ccccc23)cc1`: the growth inhibition in assay [1] was -24.2% (inactive); in assay [2], -9.75% (inactive); in assay [3], -9.9% (inactive); in assay [4], 4.65% (inactive); in assay [5] it was -11.3% (inactive); in assay [6], 7.4% (inactive).

With `O=c1c(Br)c(-c2ccccc2)[nH]c2ccccc12`, the growth inhibition in assay [1] is 2.95% (inactive); in assay [2], -12.8% (inactive); in assay [3] it was -32.5% (inactive); in assay [4] it was 0.9% (inactive); in assay [5] it was -5.7% (inactive); in assay [6], 7.7% (inactive).

As for `Clc1nnc(-c2ccccc2)s1`, the growth inhibition in assay [1] was 2.3% (inactive); in assay [2], 2.85% (inactive); in assay [3], 19.9% (inactive); in assay [4], 7.85% (inactive); in assay [5], 8.2% (inactive); in assay [6], 9.5% (inactive).

In the case of `CCCCOC(=O)C(C)OC(=O)Nc1ccccc1` (configuration not stated), the growth inhibition in assay [1] is 5.85% (inactive); in assay [2], 23.4% (inactive); in assay [3], 16.1% (inactive); in assay [4], -52.6% (inactive); in assay [5], 18.6% (inactive); in assay [6] it was 12% (inactive).

With `CCOC(=O)c1cn(C2OC(COC(=O)c3ccccc3)C(OC(=O)c3ccccc3)C2OC(=O)c2ccccc2)c(=O)nc1N` (configuration not stated), the growth inhibition in assay [1] is -1.05% (inactive); in assay [2] it was -12.2% (inactive); in assay [3], 18% (inactive); in assay [4] it was -32% (inactive); in assay [5] it was 7.45% (inactive); in assay [6], -7.15% (inactive).

Turning to `[O-]/[N+]1=[N+](\[O-])c2ccccc2CCCc2ccccc21`, the growth inhibition in assay [1] is -7.35% (inactive); in assay [2], -7.3% (inactive); in assay [3], -2.6% (inactive); in assay [4], -34.1% (inactive); in assay [5], -12.8% (inactive); in assay [6], -7.1% (inactive).

Turning to `CCOC(=O)C1Oc2ccccc2O1`, the growth inhibition in assay [1] was 11.8% (inactive); in assay [2], -14.6% (inactive); in assay [3] it was -7% (inactive); in assay [4], -41.1% (inactive); in assay [5], -13.1% (inactive); in assay [6] it was -10.8% (inactive).

Turning to `CP(=O)(c1ccccc1)c1ccccc1OCCCOCCCOc1ccccc1P(C)(=O)c1ccccc1` (configuration not stated), the growth inhibition in assay [1] was -4.8% (inactive); in assay [2], 3.4% (inactive); in assay [3] it was 0.45% (inactive); in assay [4], 8.1% (inactive); in assay [5] it was -3.55% (inactive); in assay [6] it was -10.6% (inactive).

For the compound `COC(=O)C(C(=O)C(N)=O)c1csc(-n2nc(-c3ccccc3)cc2-c2ccccc2)n1` (configuration not stated), the growth inhibition in assay [1] is -1.5% (inactive); in assay [2], -13.4% (inactive); in assay [3] it was -13.8% (inactive); in assay [4] it was 10.2% (inactive); in assay [5], 30.2% (inactive); in assay [6], -7.2% (inactive).

For the compound `NC1=C(O)C(=O)C(c2ccccc2O)O1` (configuration not stated), the growth inhibition in assay [1] was -34.6% (inactive); in assay [2], -32.6% (inactive); in assay [3], -19.1% (inactive); in assay [4], -21.6% (inactive); in assay [5], -18.6% (inactive); in assay [6] it was -10.9% (inactive).

`O=C1c2cc(Cl)ccc2NC(O)c2cccn21` (configuration not stated): the growth inhibition in assay [1] was 3.45% (inactive); in assay [2], 1.8% (inactive); in assay [3], -4.3% (inactive); in assay [4], -20.9% (inactive); in assay [5], -11.4% (inactive); in assay [6], -0.55% (inactive).

With `CC1=NN(c2nc(N)nc(CCl)n2)CC1`, the growth inhibition in assay [1] was 11.1% (inactive); in assay [2] it was 6.35% (inactive); in assay [3], 8.15% (inactive); in assay [4], 21.9% (inactive); in assay [5], 11.5% (inactive); in assay [6], -29.2% (inactive).

Regarding `CCOC(=O)C1SC(=Nc2ccc(OC)c(OC)c2)N=C1C` (configuration not stated), the growth inhibition is 17.9% (inactive) in assay [1]; 4.2% (inactive) in assay [2]; 50.3% (inactive) in assay [3]; 4.95% (inactive) in assay [4]; 29.9% (inactive) in assay [5]; 1.4% (inactive) in assay [6].

As to `O=[N+]([O-])C(C(Cl)=C(Cl)Cl)=C(N1CCCCC1)N1CCCCC1`, the growth inhibition in assay [1] was -48.2% (inactive); in assay [2] it was -19.5% (inactive); in assay [3], -13.1% (inactive); in assay [4] it was -22.1% (inactive); in assay [5] it was -19.4% (inactive); in assay [6] it was -13.9% (inactive).

Consider `[Cl][Pt+2][Cl].[NH-]C1CCC1[NH-]` (configuration not stated), for which the growth inhibition is 4.7% (inactive) in assay [1]; -9.3% (inactive) in assay [2]; -12% (inactive) in assay [3]; -24.4% (inactive) in assay [4]; -4.1% (inactive) in assay [5]; 10.5% (inactive) in assay [6].

Turning to `O=C(NC1CCCCC1)Oc1ccc(-c2ccccc2)cc1Cl`, the growth inhibition was 98.7% (active) in assay [1]; 99.3% (active) in assay [2]; 98.3% (active) in assay [3]; 98.2% (active) in assay [4]; 99% (active) in assay [5]; 99.1% (active) in assay [6].

Regarding `CCOC(=O)c1c(-c2ccccc2)csc1NC(=O)CN1CCCCC1`, the growth inhibition is 28.6% (inactive) in assay [1]; 8.8% (inactive) in assay [2]; 14.7% (inactive) in assay [3]; 6.55% (inactive) in assay [4]; 17.9% (inactive) in assay [5]; 24.7% (inactive) in assay [6].

As for `O=S1(=O)COc2ccccc2-c2ncncc21`, the growth inhibition in assay [1] was 10.2% (inactive); in assay [2] it was -9.85% (inactive); in assay [3], -2.35% (inactive); in assay [4] it was 31.2% (inactive); in assay [5], -2.6% (inactive); in assay [6], -11.8% (inactive).
